# Reference: PMC9911399, “Two distinct binding modes provide the RNA-binding protein RbFox with extraordinary sequence specificity”
# Numbering of substitutions follows the chain as printed; changes in the protein carry UniProt numbers. The full ranking holds about 16,000 sequences; the median of “ka relative to ugcaugu” is about 0.0091, and the highest 2% start at about 0.032. The list comes from a sample in which the highest values are over-represented; it also holds similar and randomly drawn sequences.
# T1: RBFOX1 RRM (Homo sapiens, UniProt Q9NWB1 109-208)
# T1 sequence: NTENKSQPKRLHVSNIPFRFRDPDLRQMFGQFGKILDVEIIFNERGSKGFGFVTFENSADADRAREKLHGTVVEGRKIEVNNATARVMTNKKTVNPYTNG
# B1: UUCUUAU (DNA:RNA)
# RNA: GGGAGACCGGAAUUCAGAUUGUCCUUCUUAUUUAAAUCCCGUCGUAGCCACCA
# DNA 1: CAATCTGAATTCCGGTCTCCC
# DNA 2: TGGTGGCTACGACGGGATT
# B2: UGAUCGU (DNA:RNA)
# RNA: B1 RNA with U26G, C27A, U29C, A30G
# DNA 1: CAATCTGAATTCCGGTCTCCC
# DNA 2: TGGTGGCTACGACGGGATT
# B3: CCACUCA (DNA:RNA)
# RNA: B1 RNA with U25C, U26C, C27A, U28C, A30C, U31A
# DNA 1: CAATCTGAATTCCGGTCTCCC
# DNA 2: TGGTGGCTACGACGGGATT
# B4: GCAAACU (DNA:RNA)
# RNA: B1 RNA with U25G, U26C, C27A, U28A, U29A, A30C
# DNA 1: CAATCTGAATTCCGGTCTCCC
# DNA 2: TGGTGGCTACGACGGGATT
# B5: GGAACAC (DNA:RNA)
# RNA: B1 RNA with U25G, U26G, C27A, U28A, U29C, U31C
# DNA 1: CAATCTGAATTCCGGTCTCCC
# DNA 2: TGGTGGCTACGACGGGATT
# B6: AAGCAUG (DNA:RNA)
# RNA: GGGAGACCGGAAUUCAGAUUGUCCAAGCAUGUUAAAUCCCGUCGUAGCCACCA
# DNA 1: CAATCTGAATTCCGGTCTCCC
# DNA 2: TGGTGGCTACGACGGGATT
# B7: UAGCAUG (DNA:RNA)
# RNA: B6 RNA with A25U
# DNA 1: CAATCTGAATTCCGGTCTCCC
# DNA 2: TGGTGGCTACGACGGGATT
# B8: AAGCAUC (DNA:RNA)
# RNA: B6 RNA with G31C
# DNA 1: CAATCTGAATTCCGGTCTCCC
# DNA 2: TGGTGGCTACGACGGGATT
# B9: AGCAUAA (DNA:RNA)
# RNA: B1 RNA with U25A, U26G, U28A, U31A
# DNA 1: CAATCTGAATTCCGGTCTCCC
# DNA 2: TGGTGGCTACGACGGGATT
# B10: AGCCUGC (DNA:RNA)
# RNA: B6 RNA with A26G, G27C, A29U, U30G, G31C
# DNA 1: CAATCTGAATTCCGGTCTCCC
# DNA 2: TGGTGGCTACGACGGGATT
# B11: UAGCAUA (DNA:RNA)
# RNA: B6 RNA with A25U, G31A
# DNA 1: CAATCTGAATTCCGGTCTCCC
# DNA 2: TGGTGGCTACGACGGGATT
# B12: UAGCAUC (DNA:RNA)
# RNA: B6 RNA with A25U, G31C
# DNA 1: CAATCTGAATTCCGGTCTCCC
# DNA 2: TGGTGGCTACGACGGGATT
# B13: AGAAUGC (DNA:RNA)
# RNA: B6 RNA with A26G, G27A, C28A, A29U, U30G, G31C
# DNA 1: CAATCTGAATTCCGGTCTCCC
# DNA 2: TGGTGGCTACGACGGGATT
# B14: AGCAUGA (DNA:RNA)
# RNA: B1 RNA with U25A, U26G, U28A, A30G, U31A
# DNA 1: CAATCTGAATTCCGGTCTCCC
# DNA 2: TGGTGGCTACGACGGGATT
# B15: AAGCAUA (DNA:RNA)
# RNA: B6 RNA with G31A
# DNA 1: CAATCTGAATTCCGGTCTCCC
# DNA 2: TGGTGGCTACGACGGGATT
# B16: AGCAUGC (DNA:RNA)
# RNA: B1 RNA with U25A, U26G, U28A, A30G, U31C
# DNA 1: CAATCTGAATTCCGGTCTCCC
# DNA 2: TGGTGGCTACGACGGGATT
# B17: ACCAGCA (DNA:RNA)
# RNA: B6 RNA with A26C, G27C, C28A, A29G, U30C, G31A
# DNA 1: CAATCTGAATTCCGGTCTCCC
# DNA 2: TGGTGGCTACGACGGGATT
# B18: GGUGGAA (DNA:RNA)
# RNA: B1 RNA with U25G, U26G, C27U, U28G, U29G, U31A
# DNA 1: CAATCTGAATTCCGGTCTCCC
# DNA 2: TGGTGGCTACGACGGGATT
# B19: UGGCGAC (DNA:RNA)
# RNA: B6 RNA with A25U, A26G, A29G, U30A, G31C
# DNA 1: CAATCTGAATTCCGGTCTCCC
# DNA 2: TGGTGGCTACGACGGGATT
# B20: CCGGGGC (DNA:RNA)
# RNA: B6 RNA with A25C, A26C, C28G, A29G, U30G, G31C
# DNA 1: CAATCTGAATTCCGGTCTCCC
# DNA 2: TGGTGGCTACGACGGGATT
# B21: ACUCUUG (DNA:RNA)
# RNA: B6 RNA with A26C, G27U, A29U
# DNA 1: CAATCTGAATTCCGGTCTCCC
# DNA 2: TGGTGGCTACGACGGGATT
# B22: GAGUGCG (DNA:RNA)
# RNA: B6 RNA with A25G, C28U, A29G, U30C
# DNA 1: CAATCTGAATTCCGGTCTCCC
# DNA 2: TGGTGGCTACGACGGGATT
# B23: UGCCUUA (DNA:RNA)
# RNA: B1 RNA with U26G, U28C, A30U, U31A
# DNA 1: CAATCTGAATTCCGGTCTCCC
# DNA 2: TGGTGGCTACGACGGGATT
# B24: UUUUCUC (DNA:RNA)
# RNA: B1 RNA with C27U, U29C, A30U, U31C
# DNA 1: CAATCTGAATTCCGGTCTCCC
# DNA 2: TGGTGGCTACGACGGGATT
# B25: UUGUCUC (DNA:RNA)
# RNA: B1 RNA with C27G, U29C, A30U, U31C
# DNA 1: CAATCTGAATTCCGGTCTCCC
# DNA 2: TGGTGGCTACGACGGGATT
# B26: UUCAGGC (DNA:RNA)
# RNA: B1 RNA with U28A, U29G, A30G, U31C
# DNA 1: CAATCTGAATTCCGGTCTCCC
# DNA 2: TGGTGGCTACGACGGGATT
# B27: ACCAUGC (DNA:RNA)
# RNA: B1 RNA with U25A, U26C, U28A, A30G, U31C
# DNA 1: CAATCTGAATTCCGGTCTCCC
# DNA 2: TGGTGGCTACGACGGGATT
# B28: ACCAUGG (DNA:RNA)
# RNA: B6 RNA with A26C, G27C, C28A, A29U, U30G
# DNA 1: CAATCTGAATTCCGGTCTCCC
# DNA 2: TGGTGGCTACGACGGGATT
# B29: CAGCAUG (DNA:RNA)
# RNA: B6 RNA with A25C
# DNA 1: CAATCTGAATTCCGGTCTCCC
# DNA 2: TGGTGGCTACGACGGGATT
# B30: AGCAUGU (DNA:RNA)
# RNA: B1 RNA with U25A, U26G, U28A, A30G
# DNA 1: CAATCTGAATTCCGGTCTCCC
# DNA 2: TGGTGGCTACGACGGGATT
# B31: AGCAUUG (DNA:RNA)
# RNA: B6 RNA with A26G, G27C, C28A, A29U
# DNA 1: CAATCTGAATTCCGGTCTCCC
# DNA 2: TGGTGGCTACGACGGGATT
# B32: CAGCAUA (DNA:RNA)
# RNA: B6 RNA with A25C, G31A
# DNA 1: CAATCTGAATTCCGGTCTCCC
# DNA 2: TGGTGGCTACGACGGGATT
# B33: AUGCUGC (DNA:RNA)
# RNA: B6 RNA with A26U, A29U, U30G, G31C
# DNA 1: CAATCTGAATTCCGGTCTCCC
# DNA 2: TGGTGGCTACGACGGGATT
# B34: ACCAUGU (DNA:RNA)
# RNA: B1 RNA with U25A, U26C, U28A, A30G
# DNA 1: CAATCTGAATTCCGGTCTCCC
# DNA 2: TGGTGGCTACGACGGGATT
# B35: CAGCAUC (DNA:RNA)
# RNA: B6 RNA with A25C, G31C
# DNA 1: CAATCTGAATTCCGGTCTCCC
# DNA 2: TGGTGGCTACGACGGGATT
# B36: AGCCAUG (DNA:RNA)
# RNA: B6 RNA with A26G, G27C
# DNA 1: CAATCTGAATTCCGGTCTCCC
# DNA 2: TGGTGGCTACGACGGGATT
# B37: AGCAUGG (DNA:RNA)
# RNA: B6 RNA with A26G, G27C, C28A, A29U, U30G
# DNA 1: CAATCTGAATTCCGGTCTCCC
# DNA 2: TGGTGGCTACGACGGGATT
# B38: AUGCUUG (DNA:RNA)
# RNA: B6 RNA with A26U, A29U
# DNA 1: CAATCTGAATTCCGGTCTCCC
# DNA 2: TGGTGGCTACGACGGGATT
# Target: T1, RBFOX1 RRM
# Experiment: EMSA; HiTS-Eq, 1 nM pool, 10 min; buffer printed only for the single-RNA assays: 10 mM Tris pH 7.5, 150 mM NaCl, 3.4 mM EDTA, 0.001% NP-40, 30 C
# Conditions: tags: His6 N-terminal (pET28a); label: 5' 32P
# Outline: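 Purified RbFox RRM, wild type or mutant, was incubated for 10 min in 50 µL with 1 nM of a 5′-radiolabelled RNA pool carrying 7 randomized nucleotides, whose flanks were annealed to DNA oligonucleotides, over a series of increasing protein concentrations. Unbound RNA was resolved on 8% native PAGE, cut out, reverse-transcribed, barcoded by PCR and sequenced on an Illumina HiSeq 2500. Relative association constants were derived from changes in read counts for each RNA species versus the control reaction and normalised to the cognate motif.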
row,Binder,binding signal
1,B1,0.00377 KA relative to UGCAUGU
2,B2,0.0285 KA relative to UGCAUGU
3,B3,0.0037 KA relative to UGCAUGU
4,B4,0.00432 KA relative to UGCAUGU
5,B5,0.0079 KA relative to UGCAUGU
6,B6,0.674 KA relative to UGCAUGU
7,B7,0.795 KA relative to UGCAUGU
8,B8,0.0137 KA relative to UGCAUGU
9,B9,0.00471 KA relative to UGCAUGU
10,B10,0.0203 KA relative to UGCAUGU
11,B11,0.011 KA relative to UGCAUGU
12,B12,0.0216 KA relative to UGCAUGU
13,B13,0.022 KA relative to UGCAUGU
14,B14,0.35 KA relative to UGCAUGU
15,B15,0.00459 KA relative to UGCAUGU
16,B16,0.888 KA relative to UGCAUGU
17,B17,0.0049 KA relative to UGCAUGU
18,B18,0.00994 KA relative to UGCAUGU
19,B19,0.00695 KA relative to UGCAUGU

row,Binder,binding signal
1,B20,0.0147 KA relative to UGCAUGU
2,B21,0.0078 KA relative to UGCAUGU
3,B22,0.0156 KA relative to UGCAUGU
4,B23,0.00671 KA relative to UGCAUGU
5,B24,0.0162 KA relative to UGCAUGU
6,B25,0.0203 KA relative to UGCAUGU
7,B26,0.0127 KA relative to UGCAUGU
8,B27,0.00513 KA relative to UGCAUGU
9,B28,0.00726 KA relative to UGCAUGU
10,B29,0.665 KA relative to UGCAUGU
11,B30,0.738 KA relative to UGCAUGU
12,B31,0.0104 KA relative to UGCAUGU
13,B32,0.00331 KA relative to UGCAUGU
14,B33,0.00746 KA relative to UGCAUGU
15,B34,0.00472 KA relative to UGCAUGU
16,B35,0.0124 KA relative to UGCAUGU
17,B36,0.0102 KA relative to UGCAUGU
18,B37,0.347 KA relative to UGCAUGU
19,B38,0.0339 KA relative to UGCAUGU
